Screening data: PubChem, National Center for Advancing Translational Sciences (NCATS)
Hits are enriched below; roughly 8.3% of the tested compounds scored in any of these assays.
RORg inh: inhibitors of mouse ROR gamma transcriptional activity; P51450; Drosophila S2 Gal4-RORgamma UAS-luciferase reporter, 20 h; Potency, µM (titrated, usually from 53.6 µM), for inactives: at the highest dose activity change, negative = inhibition, usual class: inhibitors; hit rate 5.4% among 310,000; further: potency means the concentration at half of the fitted maximal effect; on the % scale 0 is the no-effect control and ±100 the full control effect; nearly all actives have a fitted effect of over 60% in size
Target sequence (P51450 whole entry, looked up, the tested form may be a part): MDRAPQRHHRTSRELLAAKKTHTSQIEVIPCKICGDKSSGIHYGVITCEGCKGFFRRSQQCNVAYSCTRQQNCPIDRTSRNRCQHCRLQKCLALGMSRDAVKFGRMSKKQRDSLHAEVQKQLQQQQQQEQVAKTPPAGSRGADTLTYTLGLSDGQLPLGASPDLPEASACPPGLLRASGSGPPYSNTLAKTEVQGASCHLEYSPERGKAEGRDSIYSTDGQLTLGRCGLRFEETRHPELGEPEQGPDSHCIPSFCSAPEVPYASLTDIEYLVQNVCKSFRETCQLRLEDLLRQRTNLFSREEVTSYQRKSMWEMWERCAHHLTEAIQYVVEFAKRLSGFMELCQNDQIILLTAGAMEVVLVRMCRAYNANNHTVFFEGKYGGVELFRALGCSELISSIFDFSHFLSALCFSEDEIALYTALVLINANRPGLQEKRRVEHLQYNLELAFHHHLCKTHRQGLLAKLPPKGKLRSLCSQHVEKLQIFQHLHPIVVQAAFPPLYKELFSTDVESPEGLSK
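Read-out: Photinus luciferase luminescence; inhibitors lower reporter signal. Insect Schneider cells with Gal4-ROR gamma fusion under metallothionein promoter, UAS reporter; 700 uM final copper sulfate induction, 20 hr, ambient temperature.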
MCF10A rerep: DNA re-replication induction in MCF 10a cells. Potency, µM (titrated, usually from 46.1 µM), without a hit: at the top dose activity, positive = re-replication, hits mostly activators. hit rate 2.9% among 350,000. MCF 10A DNA re-replication, Hoechst nuclear intensity, 48 h. AID 624296; further: potency means the concentration at half of the fitted maximal effect; % of control where 0% means no effect; nearly all actives have a fitted effect of over 50% in size
BCR signal inh: inhibitors of chronic active B-cell receptor signaling; ABC-DLBCL IkBa-CBG/CBR reporter, luminescence ratio, 4 h; Potency, µM (series often up to 46.1 µM), without a hit: at the top dose activity change, negative = inhibition, usual class: inhibitors; hit rate 0.05% among 340,000; active means well fitted inhibition curve with a large enough effect in the signal ratio, with a control signal flat, not every such curve was filed as active; inconclusive means small, poorly fitted or top-dose-only effect, or effect the other way, or a change in a side signal; the % refers to the signal ratio;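 further: potency means the concentration at half of the fitted maximal effect; plate controls were basal doxycycline-induced cells for no effect and cells given 10 µM MG132 for full effect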
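Cell line TMD8 (human ABC DLBCL), stably expressing tet-inducible CBG68-IkBa fusion and CBR; IMDM/0.5% FBS; cpd up to 46 uM; dox induction, 4 h, 37C/5% CO2; dual luminescence; green/red ratio; MG132 control.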
VP16 counter: inhibits Gal4-VP16 luciferase reporter, ROR gamma counter-screen; Drosophila S2 Gal4-VP16 UAS-luciferase, luminescence, 20 h; Potency, µM (highest dose often 53.6 µM), inactives show top-dose activity, negative = inhibition, usual class: inhibitors; hit rate 3.5% among 310,000;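 further: Gal4-VP16 expression switched on by copper sulfate through the metallothionein promoter; potency means the concentration at half of the fitted maximal effect; on the % scale 0 is the no-effect control and ±100 the full control effect; nearly all actives have a fitted effect of over 50% in size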
Giardia kill: Giardia lamblia killing | activity change, % at 7.66 µM, hits read low | Giardia lamblia trophozoite viability | hit rate 0.15% among 340,000; in the data active means activity change below about -80%; inconclusive means between about -30% and that limit;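 further: parasites exposed to compound for two days anaerobically before the ATP read; on the % scale 0 is the no-effect control and ±100 the full control effect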
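Luminescence from cellular ATP indicates surviving trophozoites (100 cells/well) following 48 hrs anaerobic compound treatment at 37 deg C; signal develops 15-30 min at room temperature.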
SW480 rereplic: induces DNA re-replication in SW480 colon adenocarcinoma cells; SW480 DNA re-replication, Hoechst DNA content imaging, 48 h; Potency, µM (top dose mostly 46.1 µM), without a hit: at the highest dose re-replication activation, hits mostly activators; AID 624297; hit rate 1.8% among 340,000; further: potency means the concentration at half of the fitted maximal effect; % of control where 0% means no effect; nearly all actives have a fitted effect of over 55% in size
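DNA re-replication was detected as more nuclei of elevated Hoechst intensity after 48 hr exposure to compound (23 nL pinned per well of 250 cells).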
Active calls of the source: *; ? = inconclusive; . = no result given; [ ] = dose if it differs, or a comment. Unless noted, the call rests on the fitted dose curve; in most records, active means well fitted curve in the direction sought with a large enough effect; inconclusive means small, poorly fitted or top-dose-only effect, or another doubt; inactive means no such curve, though single readings can be large; an effect the other way counts as inactive or inconclusive.

SMILES | RORg inh | MCF10A rerep | BCR signal inh | VP16 counter | Giardia kill | SW480 rereplic
CCCCCc1ccc(OCCC[n+]2ccccc2)c(CCCCC)c1 | 10% | ? | ? | -15% | -11 | 2%
COc1cccc(N=Nc2ccc(O)c3ncccc23)c1 | 0.32µM* | -5% | ? | -94% | -2 | 27%
COc1ccc(NC(=O)CN(C)C(=O)c2ccc3ccccc3n2)cc1 | . | -1% | 0% | . | 12 | 19%
O=C(NN=Cc1ccc(N2CCOCC2)s1)c1ccc([N+](=O)[O-])cc1 | . | 1% | 0% | . | -17 | -28%
COC(=O)c1ccc(NC(=S)NC(=O)C2CCC2)cc1 | 11µM* | 0% | -1% | ? | -13 | -5%
Cc1cc(C)c2c(N)c(-c3nc4ccccc4[nH]3)sc2n1 | 21% | ? | 4% | 6% | -4 | 27%[9.22 µM]
COc1ccc(/C=N/n2c(N)nc3ccccc32)cc1OC | 13µM* | 2% | ? | ? | -2 | 1%
CSc1ccc(CN(C)CC(=O)NCCc2ccccc2)cc1 | ? | 19% | 2% | 6% | -18 | -1%
Nc1c(C(=O)NCc2ccco2)c2nc3ccccc3nc2n1CCc1ccccc1F | -24% | 2.6µM* | ? | 16% | -6 | 5.8µM*
O=C(c1cccc(S(=O)(=O)NCc2ccccc2)c1)N1CCN(c2ccccc2Cl)CC1 | . | ? | . | . | -8 | 16µM*
Cc1cccc(Oc2nc(CN3CCOCC3)nc3sc4c(c23)CCCC4)c1 | 11µM* | ? | -1% | ? | -6 | 3%
CC(=O)NNC(=S)Nc1cc(S(=O)(=O)N(C)C)ccc1C | -8% | -8% | 0% | 2% | -3 | -7%
Cc1ccc(Cn2c(SCC(=O)N3CC(=O)Nc4ccccc43)nc3ccccc3c2=O)cc1 | 1.6µM* | 20% | 21% | ? | 14 | .
O=C(NCCN1C(=O)S/C(=C\c2ccc(Cl)c(Cl)c2)C1=O)c1ccc2c(c1)C(=O)N(Cc1ccncc1)C2=O | ? | 16µM* | ? | ? | 8 | -2%
O=S(=O)(c1ccc(Cl)cc1)N1CN(CC2CCCO2)c2nc3ccccc3nc21 (centres undefined) | 36% | 4% | 23% | 6% | -4 | -15%
O=C(NNC(=O)c1cc(Br)c(Br)s1)c1ccncc1 | . | 2% | ? | . | -15 | -2%
CC(NC(=S)Nc1ccccc1Cl)C(c1cccs1)N1CCCC1 (centres undefined) | 7.9µM* | ? | 0% | ? | -4 | 0%
O=[N+]([O-])c1ccc(NN=Cc2cc(Br)ccc2O)nc1 | . | 11% | . | . | -16 | 0.73µM*
O=C(Nc1ccc(NC(=O)c2ccco2)nc1)c1cccnc1 | 0.79µM* | -1% | ? | ? | ? | -2%
O=S(=O)(CCSc1nc2ccccc2o1)c1nc2ccccc2s1 | ? | ? | ? | ? | 4 | 4.6µM*
Cc1ccc2nc(-c3ccc(NS(=O)(=O)c4c(C)n(C)c(=O)n(C)c4=O)cc3)sc2c1 | 20% | 7.3µM* | -5% | ? | 4 | 21µM*
S=c1nc(C2CC2)[nH]c2ccccc12 | 3.5µM* | ? | ? | 5.6µM* | -11 | -2%
CNC(=O)c1cc(C(=O)c2ccc(Cl)cc2)c(Br)[nH]1 | -2% | -8% | ? | 5% | -3 | -5%
CCCOc1ccc(-c2c(C(=O)N/N=C/c3cccnc3)nnn2-c2nonc2N)cc1 | 13% | -2% | 10% | -4% | -27 | -4%
C/C(=N\NC(=O)c1ccco1)c1ccc(C(=O)O)s1 | 31% | -7% | ? | 23% | -16 | -4%
SMILES | RORg inh | MCF10A rerep | BCR signal inh | VP16 counter | Giardia kill | SW480 rereplic
Nc1cccc(-n2cccc2)c1 | 16% | -2% | 6% | 6% | -28 | -7%
Cc1ccccc1C(=O)N1CCN(c2ccc(NC(=O)c3ccc([N+](=O)[O-])o3)cc2)CC1 | -28% | ? | ? | ? | -91* | 1.6µM*
Cc1ccccc1NS(=O)(=O)c1cc(C(=O)Nc2cccc(N(C)S(C)(=O)=O)c2)ccc1C | ? | 15µM* | -6% | -18% | 2 | 8%
O=C(Nc1nc2ccccc2n1CCN1CCCCC1)c1ccc(Cl)cc1 | -43% | . | ? | ? | . | .
CC(C)(C)c1cc(Br)ccc1OCC(=O)Nc1ncn[nH]1 | 3.5µM* | ? | ? | 18µM* | 1 | -3%
CC[C@@H](C)[C@@H](O)[C@H](C)C(=O)[C@H](C)/C=C(\C)C[C@H](C)[C@@H]1OC(=O)[C@H]1CC | 18% | . | . | 1% | . | .
N#CC(C#N)=C(Nc1ccc(F)cc1)SCc1cccc(F)c1 | ? | 23µM* | ? | 14µM* | 67 | -32%
Cc1ccc2oc(C(=O)N(C)Cc3ccon3)c(C)c2c1 | 13% | -3% | 1% | -13% | -23 | -6%
Cc1ccccc1NC(NC(=O)OCCn1c([N+](=O)[O-])cnc1C)C(Cl)(Cl)Cl (centres undefined) | ? | 4% | 6% | -25% | -82* | 11%
O=C(N[C@H]1C/C=C\C[C@H](CC(=O)N(CCO)Cc2ccccc2)C(=O)NC[C@H](c2ccccc2)OC1=O)OCC1c2ccccc2-c2ccccc21 | . | 12% | ? | . | 7 | -7%
CCOC(=O)c1ccc(NC(=O)C23CCC(C)(C(=O)O2)C3(C)C)cc1 (centres undefined) | 25% | 5% | 6% | 0% | -9 | 13%
CC(C)(C)c1n[nH]c2c1CCCC2 | 11µM* | -13% | -2% | -21% | 4 | -3%
CCn1c(CCNC(=O)c2ccco2)nc2ccccc21 | 22% | 2% | ? | -5% | 1 | 0%
N#Cc1ccccc1/C=N/Nc1nc(-c2ccccc2)c2cc(Br)ccc2n1 | 11µM* | ? | ? | -25% | -14 | 1%
C=Cc1ccc(Cn2c(C(=O)O)c(CNCc3ccccc3)c3ccc(C)cc32)cc1 | . | . | . | . | 10 | .
O=c1[nH]c(-c2ccccc2)nc(-c2ccccc2)c1Cl | . | -7% | . | . | -3 | -6%
O=C(Oc1cc(=O)oc2ccccc12)c1ccccc1 | -17% | 7.3µM* | ? | -15% | -25 | 4.1µM*
Cc1cc2cc(CNC(=O)Nc3ccccc3)ccc2n1C | ? | -2% | ? | -2% | -12 | 15%
COc1cccc(C(=O)Nc2nnc(SCC(=O)Nc3ccc(NC(C)=O)cc3)s2)c1 | 11µM* | -4% | ? | ? | ? | 2%
